# Assay results reported in PubChem BioAssay (NCATS).
# Results filed as inconclusive are left out. Calls of active or inactive are those of the source. Unless noted, calls come from the whole dose curve.
# Legend:
# [1] = molecular target: Estrogen receptor (Homo sapiens) (UniProt P03372); experiment: qHTS assay for small molecule antagonists of estrogen receptor alpha signaling (AID 588513; active = well fitted curve in the direction sought with a large enough effect in the signal ratio, with a control signal flat, not every such curve was filed as active; the % refers to the signal ratio; note: % is set by controls: 0 for no effect and ±100 for the full control effect)
# Chain of Estrogen receptor (Homo sapiens) (P03372 whole entry, looked up): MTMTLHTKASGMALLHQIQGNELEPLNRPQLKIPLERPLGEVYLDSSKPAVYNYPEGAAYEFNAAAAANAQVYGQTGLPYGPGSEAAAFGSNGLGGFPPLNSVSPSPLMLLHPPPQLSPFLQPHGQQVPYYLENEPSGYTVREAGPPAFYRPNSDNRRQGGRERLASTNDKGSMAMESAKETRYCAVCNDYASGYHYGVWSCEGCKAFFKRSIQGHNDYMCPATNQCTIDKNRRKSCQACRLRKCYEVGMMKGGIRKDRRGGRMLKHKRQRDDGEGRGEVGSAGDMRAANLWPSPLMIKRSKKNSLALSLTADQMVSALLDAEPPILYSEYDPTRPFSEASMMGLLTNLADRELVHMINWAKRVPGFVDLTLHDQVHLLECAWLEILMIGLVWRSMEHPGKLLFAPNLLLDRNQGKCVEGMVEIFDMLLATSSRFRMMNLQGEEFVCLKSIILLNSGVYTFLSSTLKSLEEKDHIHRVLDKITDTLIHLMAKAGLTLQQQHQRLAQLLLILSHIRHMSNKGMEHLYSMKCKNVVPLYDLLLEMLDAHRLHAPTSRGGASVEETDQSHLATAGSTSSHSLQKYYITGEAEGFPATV
# How it was run: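 Beta-lactamase reporter, antagonist mode, HEK 293 GripTite cells; 0.5nM E2 stimulus, 18 h, 37 C; CCF4 dye 2 h RT; fluorescence. IC50 and efficacy from Hill fits, normalized to E2 and DMSO.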
# [2] = molecular target: Estrogen receptor (Homo sapiens) (UniProt P03372); experiment: qHTS assay for small molecule agonists of estrogen receptor alpha signaling (AID 588514); note: nearly all actives have a fitted effect of over 70% in size; note: potency is the fitted concentration of half-maximal effect;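 for activation: 0% = vehicle only and 100% = reference agonist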
# How it was run: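 Cells were plated at 5000/well, incubated 4 hrs at 37 C, dosed with compound titration series, incubated 18 hrs at 37 C, loaded with CCF4 dye for 2 hrs at RT, then fluorescence was read.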
# [3] = qHTS assay for small molecule antagonists of peroxisome proliferator-activated receptor delta signaling (AID 588535); settings: HEK293T PPARd-UAS-bla, beta-lactamase FRET ratio, 18 h; 460 nm channel;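 note: cells co-treated with a PPAR-delta agonist as stimulator during compound exposure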
# How it was run: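 HEK293T PPAR-delta-UAS-bla cells, 4000/well, 2% charcoal/dextran FBS; 5 h 37 C; cpd titration; 18 h 37 C; CCF4 2 h RT; FI 460/530 nm; Hill fit → IC50, efficacy.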
# [4] = molecular target: Peroxisome proliferator-activated receptor gamma (Homo sapiens) (UniProt P37231); experiment: qHTS assay for small molecule agonists of peroxisome proliferator-activated receptor gamma signaling (AID 588536; active = well fitted curve in the direction sought with a large enough effect in the signal ratio, with a control signal flat, not every such curve was filed as active; the % refers to the signal ratio;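 note: 0% = DMSO basal wells and 100% = rosiglitazone at 2 µM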)
# Chain of Peroxisome proliferator-activated receptor gamma (Homo sapiens) (P37231 whole entry, looked up): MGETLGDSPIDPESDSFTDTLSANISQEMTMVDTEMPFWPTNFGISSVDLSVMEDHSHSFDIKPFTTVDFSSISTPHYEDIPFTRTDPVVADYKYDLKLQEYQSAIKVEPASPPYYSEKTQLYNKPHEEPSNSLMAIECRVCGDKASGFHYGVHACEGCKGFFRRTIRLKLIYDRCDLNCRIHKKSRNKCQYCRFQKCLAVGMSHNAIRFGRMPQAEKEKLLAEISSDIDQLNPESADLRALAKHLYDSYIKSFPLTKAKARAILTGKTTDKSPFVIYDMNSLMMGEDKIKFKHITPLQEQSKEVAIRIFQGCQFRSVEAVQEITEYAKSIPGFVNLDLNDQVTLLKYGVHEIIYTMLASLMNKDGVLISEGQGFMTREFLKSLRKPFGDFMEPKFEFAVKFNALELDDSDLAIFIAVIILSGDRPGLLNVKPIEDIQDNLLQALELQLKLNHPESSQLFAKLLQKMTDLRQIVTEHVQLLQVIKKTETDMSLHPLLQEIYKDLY
# How it was run: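 Test agents, titrated, stimulated HEK293 UAS-bla cells overnight (16 h, 37 C). Substrate CCF4 was then added for two hours at room temperature before fluorescence reading.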
# [5] = molecular target: Vitamin D3 receptor (Homo sapiens) (UniProt P11473); experiment: qHTS assay for small molecule antagonists of vitamin D receptor signaling (AID 588541);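 note: receptor activated by calcitriol during compound treatment; series mostly up to about 77 µM; % is set by controls: 0 for no effect and ±100 for the full control effect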
# Chain of Vitamin D3 receptor (Homo sapiens) (P11473 whole entry, looked up): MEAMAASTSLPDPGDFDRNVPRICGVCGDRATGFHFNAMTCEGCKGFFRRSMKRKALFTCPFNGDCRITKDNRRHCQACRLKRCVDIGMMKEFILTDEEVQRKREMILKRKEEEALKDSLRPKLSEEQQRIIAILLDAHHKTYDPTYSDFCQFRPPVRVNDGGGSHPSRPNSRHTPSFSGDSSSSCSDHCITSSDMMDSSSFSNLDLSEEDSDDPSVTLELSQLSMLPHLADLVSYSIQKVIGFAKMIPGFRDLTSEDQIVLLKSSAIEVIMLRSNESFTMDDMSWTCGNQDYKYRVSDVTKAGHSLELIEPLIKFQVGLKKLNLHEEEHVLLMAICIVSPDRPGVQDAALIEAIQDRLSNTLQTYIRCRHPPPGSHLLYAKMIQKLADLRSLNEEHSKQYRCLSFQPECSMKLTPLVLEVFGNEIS
# How it was run: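 Antagonist-mode beta-lactamase reporter assay: HEK293T VDR-UAS-bla cells were exposed to titrated compound alongside 1-alpha,25-dihydroxyvitamin D3 at 3 nM final for 16 h. Values were normalized to the 50 nM agonist control and DMSO basal, with IC50 and efficacy from Hill equation fits.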
# [6] = qHTS assay for small molecule agonists of retinoid X receptor alpha signaling (AID 588544); settings: HEK293T RXRa-UAS-bla, beta-lactamase reporter, 18 h; 530 nm emission;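 for activation: 0% = DMSO basal wells and 100% = reference agonist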
# [7] = molecular target: Retinoic acid receptor RXR-alpha (Homo sapiens) (UniProt P19793); experiment: as above
# Chain of Retinoic acid receptor RXR-alpha (Homo sapiens) (P19793 whole entry, looked up): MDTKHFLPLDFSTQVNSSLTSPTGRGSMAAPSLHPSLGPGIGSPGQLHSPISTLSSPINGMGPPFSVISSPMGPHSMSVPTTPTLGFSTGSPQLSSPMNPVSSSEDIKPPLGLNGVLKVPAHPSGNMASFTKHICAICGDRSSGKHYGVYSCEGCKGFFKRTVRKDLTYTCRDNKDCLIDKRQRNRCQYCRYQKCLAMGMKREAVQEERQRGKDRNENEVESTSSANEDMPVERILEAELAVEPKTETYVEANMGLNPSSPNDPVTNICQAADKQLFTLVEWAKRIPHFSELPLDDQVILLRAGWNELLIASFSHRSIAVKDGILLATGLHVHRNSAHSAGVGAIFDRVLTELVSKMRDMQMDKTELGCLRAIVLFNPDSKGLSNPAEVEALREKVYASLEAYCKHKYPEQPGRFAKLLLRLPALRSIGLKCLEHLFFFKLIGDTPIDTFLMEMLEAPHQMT
# [8] = molecular target: Thyroid hormone receptor beta (Homo sapiens) (UniProt P10828); experiment: qHTS assay for small molecule agonists of thyroid hormone receptor beta signaling (AID 588545);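 note: 0% = DMSO only and 100% = 10 nM T3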
# Chain of Thyroid hormone receptor beta (Homo sapiens) (P10828 whole entry, looked up): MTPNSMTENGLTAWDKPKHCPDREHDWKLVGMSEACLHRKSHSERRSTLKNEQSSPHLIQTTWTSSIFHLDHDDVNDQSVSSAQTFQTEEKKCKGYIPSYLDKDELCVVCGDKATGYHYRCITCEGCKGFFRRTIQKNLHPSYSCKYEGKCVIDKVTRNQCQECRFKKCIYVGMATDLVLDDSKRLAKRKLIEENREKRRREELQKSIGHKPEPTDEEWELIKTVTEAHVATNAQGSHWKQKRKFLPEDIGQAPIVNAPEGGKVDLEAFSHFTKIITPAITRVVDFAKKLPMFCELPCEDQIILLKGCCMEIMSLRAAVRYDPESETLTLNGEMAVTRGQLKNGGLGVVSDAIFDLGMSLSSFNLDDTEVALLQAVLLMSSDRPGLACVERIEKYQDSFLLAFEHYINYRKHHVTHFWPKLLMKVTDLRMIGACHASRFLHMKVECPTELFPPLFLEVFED
# How it was run: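 TR-UAS-bla GripTite HEK 293 cells (2500/well, medium with 2% charcoal/dextran FBS) were treated in agonist mode for 18 h at 37 C, titrated. Beta-lactamase was read by CCF4 ratio after 2 h; normalized to 10 nM T3 (100%) and DMSO, Hill-fitted for EC50 and efficacy.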
# [9] = qHTS assay for small molecule antagonists of retinoid X receptor alpha signaling (AID 588546; active = well fitted inhibition curve with a large enough effect in the signal ratio, with a control signal flat, not every such curve was filed as active; the % refers to the signal ratio;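 note: cells stimulated with 9-cis-retinoic acid as agonist; % is set by controls: 0 for no effect and ±100 for the full control effect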); settings: HEK293T RXRa-UAS-bla, beta-lactamase ratio, antagonist mode; measured here: W530 green channel, cytotoxicity proxy
# How it was run: (§1)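 Beta-lactamase reporter inhibition, read as CCF4 fluorescence ratio (ex 405, em 460/530 nm) after 2 h at RT. HEK293T UAS-bla cells, 2500/well, were stimulated with 9-cis-RA at 500 or 100 nM final alongside test compound for 18 h at 37 C.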
# [10] = molecular target: Retinoic acid receptor RXR-alpha (Homo sapiens) (UniProt P19793); experiment: as above; settings: HEK293T RXRa-UAS-bla, beta-lactamase ratio, antagonist mode
# How it was run: as §1
# [11] = molecular target: Thyroid hormone receptor beta (Homo sapiens) (UniProt P10828); experiment: qHTS assay for small molecule antagonists of thyroid hormone receptor beta signaling (AID 588547; active = well fitted inhibition curve with a large enough effect in the signal ratio, with a control signal flat, not every such curve was filed as active; the % refers to the signal ratio;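 note: cells stimulated with 0.4 nM T3 agonist during compound exposure; series mostly up to about 77 µM; % is set by controls: 0 for no effect and ±100 for the full control effect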); settings: TR-UAS-bla HEK293, beta-lactamase ratio, antagonist mode, 18 h
# How it was run: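 Inhibition of T3-driven (0.4nM final) beta-lactamase reporter activity was measured over 0.59 nM to 92 uM compound after 18 h at 37 C. The cells were GripTite HEK293 TR-UAS-bla in charcoal/dextran-stripped serum, with CCF4 ratio read-out and IC50 from Hill fits.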
# [12] = qHTS assay for small molecule activators of the nuclear factor-kappa B (NF-kB) signaling pathway (AID 651749; active = well fitted activation curve with a large enough effect in the signal ratio; the % refers to the signal ratio; note: series mostly up to about 77 µM; % of control where 0% means no effect); settings: NF-kB-bla ME-180 cells, beta-lactamase FRET ratio, 16 h; activation: stronger effect = higher value
# How it was run: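 Readout: beta-lactamase reporter driven by an NF-kB response element, detected fluorescently as loss of FRET. Cells were the ME-180 line, treated 16 hr at 37C with pin-transferred compound.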
# [13] = qHTS assay for environmental chemicals that activate the Aryl hydrocarbon Receptor (AhR) signaling pathway (AID 651777; active = well fitted curve in the direction sought with a large enough effect; an effect the other way counts as inactive or inconclusive; note: % of control where 0% means no effect; nearly all actives have a fitted effect of over 15% in size); settings: 1A2-DRE human hepatoma cells, luciferase, 24 h; activation: stronger effect = higher value
# How it was run: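 Human hepatoma 1A2-DRE cells stably carrying a DRE/CYP1A2 promoter–luciferase reporter, 1,200 cells/well, exposed to compound 24 hr at 37 C. Luciferase read by One-Glo luminescence after 30 min at room temperature; increased signal marks AhR activation.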
# [14] = molecular target: Peroxisome proliferator-activated receptor alpha (Homo sapiens) (UniProt Q07869); experiment: qHTS assay for small molecule agonists of the peroxisome proliferator-activated receptor alpha (PPARalpha) signaling pathway (AID 651778; active = well fitted curve in the direction sought with a large enough effect; an effect the other way counts as inactive or inconclusive; note: % of control where 0% means no effect); settings: PathHunter PPARalpha complementation, chemiluminescence, 6 h; max response: stronger effect = higher value
# Chain of Peroxisome proliferator-activated receptor alpha (Homo sapiens) (Q07869 whole entry, looked up): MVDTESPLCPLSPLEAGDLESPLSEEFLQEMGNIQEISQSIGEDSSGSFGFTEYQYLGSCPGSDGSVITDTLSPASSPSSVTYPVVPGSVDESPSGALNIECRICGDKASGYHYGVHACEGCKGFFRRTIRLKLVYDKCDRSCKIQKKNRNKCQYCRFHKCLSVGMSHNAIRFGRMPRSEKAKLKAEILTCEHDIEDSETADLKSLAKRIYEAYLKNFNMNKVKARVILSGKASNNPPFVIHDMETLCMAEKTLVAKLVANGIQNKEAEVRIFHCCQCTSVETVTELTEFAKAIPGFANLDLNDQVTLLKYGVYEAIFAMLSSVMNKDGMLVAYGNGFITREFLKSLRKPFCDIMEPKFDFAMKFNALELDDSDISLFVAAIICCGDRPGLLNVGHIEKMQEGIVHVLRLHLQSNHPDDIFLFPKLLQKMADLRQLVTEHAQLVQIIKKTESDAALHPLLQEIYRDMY
# How it was run: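 Chemiluminescence from complemented enzyme reported PPARalpha activation in cells after 6 hr of compound treatment at 37 C. The detection reagent was incubated for 60 min at room temperature, and compounds were scored as agonists.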
# [15] = qHTS assay for small molecule agonists of the antioxidant response element (ARE) signaling pathway measured by Nrf2-dependant transcriptional activity - cell viability counter screen (AID 720653; active = well fitted curve in the direction sought with a large enough effect in the repeat runs; an effect the other way counts as inactive or inconclusive; note: % is set by controls: 0 for no effect and ±100 for the full control effect); settings: ARE-bla HepG2 viability, CellTiter-Glo ATP luminescence, 16 h; max response: stronger effect = lower value
# How it was run: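 Cytotoxicity counter screen: intracellular ATP quantified by CellTiter-Glo luminescence in the same ARE-bla HepG2 plates, after 16 h compound exposure and a 2 h beta-lactamase substrate step.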
# [16] = qHTS assay for cell viability of HEK293 cells (AID 743288; active = well fitted curve in the direction sought with a large enough effect; an effect the other way counts as inactive or inconclusive; note: % is set by controls: 0 for no effect and ±100 for the full control effect; nearly all actives have a fitted effect of over 50% in size); settings: ATP luminescence (CellTiter-Glo), 18 h; max response: stronger effect = lower value
# How it was run: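 Environmental chemicals tested in qHTS format against parental HEK293 cells; 18 h treatment, 37 C; read-out ATP luminescence (CellTiter-Glo), 30 min RT development.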
# [17] = qHTS assay for cell viability of the p53RE-bla HCT-116 cell line (AID 743292; active = well fitted curve in the direction sought with a large enough effect; an effect the other way counts as inactive or inconclusive; note: % is set by controls: 0 for no effect and ±100 for the full control effect; nearly all actives have a fitted effect of over 55% in size)
# How it was run: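 CellSensor p53RE-bla HCT-116 cells (4,000/well) pre-incubated 5 h at 37 C, then exposed to compounds in DMSO for 16 h at 37 C. Viability read as ATP content by CellTiter-Glo luminescence after 30 min at room temperature.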
# [18] = molecular target: Nuclear receptor subfamily 1 group I member 2 (Rattus norvegicus) (UniProt Q9R1A7); experiment: qHTS assay for small molecule activators of the rat pregnane X receptor (rPXR) signaling pathway (AID 651751; call rule not given here; note: 0% is about no effect); settings: rPXR reporter cells, luciferase (One-Glo), 24 h
# Chain of Nuclear receptor subfamily 1 group I member 2 (Rattus norvegicus) (Q9R1A7 whole entry, looked up): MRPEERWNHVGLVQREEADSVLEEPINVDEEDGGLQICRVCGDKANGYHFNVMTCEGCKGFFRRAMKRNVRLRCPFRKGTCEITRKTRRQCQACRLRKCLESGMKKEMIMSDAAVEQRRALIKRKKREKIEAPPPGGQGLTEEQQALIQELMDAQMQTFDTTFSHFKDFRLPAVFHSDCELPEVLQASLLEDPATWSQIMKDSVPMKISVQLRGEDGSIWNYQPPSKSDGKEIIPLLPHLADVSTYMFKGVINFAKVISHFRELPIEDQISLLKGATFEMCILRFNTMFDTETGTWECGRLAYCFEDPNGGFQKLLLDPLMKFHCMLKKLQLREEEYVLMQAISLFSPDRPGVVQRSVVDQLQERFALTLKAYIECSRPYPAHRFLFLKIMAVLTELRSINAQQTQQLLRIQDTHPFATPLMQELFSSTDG
# [19] = qHTS assay for small molecule activators of the human pregnane X receptor (PXR) signaling pathway (AID 720659; call rule not given here; note: 0% is about no effect)
# [20] = molecular target: Glucocorticoid receptor (Homo sapiens) (UniProt P04150); experiment: qHTS assay for small molecule agonists of glucocorticoid receptor signaling (AID 588532; active = well fitted curve in the direction sought with a large enough effect in the signal ratio, with a control signal flat; the % refers to the signal ratio;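 note: 100% = dexamethasone at 0.1 µM and 0% = DMSO only wells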); settings: HeLa MMTV-bla, beta-lactamase ratio, agonist, 18 h; stronger effect = higher value; percent of dexamethasone control, DMSO zero
# Chain of Glucocorticoid receptor (Homo sapiens) (P04150 whole entry, looked up): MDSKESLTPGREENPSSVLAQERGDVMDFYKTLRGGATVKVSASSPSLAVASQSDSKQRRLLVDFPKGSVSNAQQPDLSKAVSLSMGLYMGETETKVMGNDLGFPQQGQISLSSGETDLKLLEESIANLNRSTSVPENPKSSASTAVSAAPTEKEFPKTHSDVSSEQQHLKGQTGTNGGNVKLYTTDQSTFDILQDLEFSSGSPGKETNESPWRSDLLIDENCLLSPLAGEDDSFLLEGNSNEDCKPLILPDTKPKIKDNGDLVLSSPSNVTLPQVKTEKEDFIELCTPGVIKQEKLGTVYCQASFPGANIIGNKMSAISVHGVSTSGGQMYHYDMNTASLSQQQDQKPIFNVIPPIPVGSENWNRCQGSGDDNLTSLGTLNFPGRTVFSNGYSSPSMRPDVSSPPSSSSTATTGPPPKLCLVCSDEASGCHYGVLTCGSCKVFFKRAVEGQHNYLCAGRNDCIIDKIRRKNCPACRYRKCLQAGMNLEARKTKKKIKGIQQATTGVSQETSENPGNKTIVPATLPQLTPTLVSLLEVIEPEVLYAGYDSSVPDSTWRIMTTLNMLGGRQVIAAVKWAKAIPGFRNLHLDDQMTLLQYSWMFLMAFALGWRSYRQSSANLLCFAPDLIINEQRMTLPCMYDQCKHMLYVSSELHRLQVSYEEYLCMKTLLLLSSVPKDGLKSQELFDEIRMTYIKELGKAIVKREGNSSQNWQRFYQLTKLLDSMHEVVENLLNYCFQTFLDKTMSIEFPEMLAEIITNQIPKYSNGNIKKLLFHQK
# How it was run: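 Agonist-mode qHTS: GRE-driven beta-lactamase in HeLa cells exposed 18 h to titrated compounds (up to 92 uM), then CCF4 ratio read after 2 h at RT; Hill-fitted EC50, efficacy relative to 0.1 uM dexamethasone.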
SMILES,Potency [1],Potency [2],max response [3],outcome [4],Potency [5],max response [6],Potency [7],Potency [8],max response [9],max response [10],activity change % (negative = inhibition) [11],activation [12],activation [13],max response [14],max response [15],max response [16],Potency [17],max response [18],outcome [19],activation [20]
NNS(=O)(=O)c1ccc(Oc2ccc(S(=O)(=O)NN)cc2)cc1,inactive,447 nM (active),18.7%,inactive,inactive,-6.27%,inactive,inactive,-11.5%,-7.05% (inactive),-2.89% (inactive),-1.01% (inactive),0.263% (inactive),-6% (inactive),-13.9% (inactive),0.11% (inactive),inactive,8.65% (inactive),inactive,–
CCCCOCCOCCOC(=O)CCCCC(=O)OCCOCCOCCCC,inactive,inactive,22.3%,inactive,inactive,-9.1%,inactive,inactive,-1.41%,5.79% (inactive),-12.6% (inactive),-0.225% (inactive),-0.636% (inactive),3.34% (inactive),-2.75% (inactive),-4.73% (inactive),inactive,-6.4% (inactive),–,-7.36% (inactive)
C=Cc1ccccc1Br,inactive,inactive,-10.1%,inactive,inactive,-4.64%,inactive,inactive,1.9%,–,-5.89% (inactive),-1.27% (inactive),1.62% (inactive),0.716% (inactive),-11.1% (inactive),-11.7% (inactive),inactive,-0.877% (inactive),inactive,-5.73% (inactive)
CCCCOCC(C)OCC(C)O (stereo not drawn),inactive,inactive,-19.2%,inactive,inactive,-14.7%,inactive,inactive,-15.5%,-6.81% (inactive),-10.2% (inactive),-0.368% (inactive),0.285% (inactive),-0.312% (inactive),8.96% (inactive),0.272% (inactive),–,2.61% (inactive),inactive,–
Cl[Si](Cl)(c1ccccc1)c1ccccc1,inactive,inactive,5.91%,inactive,–,-17.4%,inactive,inactive,-8.47%,-0.846% (inactive),–,–,-1.05% (inactive),5.98% (inactive),-10.9% (inactive),1.19% (inactive),inactive,–,–,0.877% (inactive)
Cn1c(=O)[nH]c(=O)n(C2CCCCC2)c1=O,inactive,inactive,–,inactive,inactive,-3.38%,inactive,inactive,-9.26%,5.47% (inactive),4.13% (inactive),-1.18% (inactive),-1.1% (inactive),-0.628% (inactive),-9.94% (inactive),-7.06% (inactive),inactive,1.25% (inactive),inactive,12.5% (inactive)
O=C(Cl)c1cc(Cl)cc(Cl)c1,inactive,inactive,16%,inactive,inactive,-4.35%,inactive,inactive,3.33%,-11.9% (inactive),-10.7% (inactive),-1.64% (inactive),2.73% (inactive),-3.03% (inactive),-8.26% (inactive),-4.86% (inactive),inactive,2.44% (inactive),inactive,-2.63% (inactive)
CC1(C)C(=O)N(Cl)C(=O)N1Cl,inactive,inactive,–,inactive,inactive,-24.2%,inactive,inactive,1.31%,-12.2% (inactive),-0.904% (inactive),–,0.743% (inactive),-0.353% (inactive),-14.6% (inactive),-4.37% (inactive),–,-0.522% (inactive),inactive,–
C[N+](C)(C)CC(O)CCl (stereo not drawn),inactive,inactive,1.91%,inactive,inactive,-3.49%,inactive,inactive,-3.33%,4% (inactive),-6.17% (inactive),-1.69% (inactive),0.882% (inactive),-0.685% (inactive),0.797% (inactive),-11.6% (inactive),inactive,0.555% (inactive),inactive,-7.46% (inactive)
CCC(C)(C)C1CCC(O)CC1 (stereo not drawn),inactive,inactive,-12.1%,inactive,inactive,-12.5%,inactive,inactive,9.01%,-29.4% (inactive),-5.82% (inactive),-0.533% (inactive),-0.126% (inactive),-0.406% (inactive),-8.65% (inactive),-3.71% (inactive),inactive,-1.01% (inactive),inactive,–
CCOC(=O)CC(O)(CC(=O)OCC)C(=O)OCC,inactive,inactive,–,inactive,inactive,-10.3%,inactive,inactive,-3.18%,-3.42% (inactive),13% (inactive),-1.34% (inactive),0.341% (inactive),0.853% (inactive),-8.63% (inactive),3.07% (inactive),inactive,-0.162% (inactive),inactive,-0.518% (inactive)
